# Screening results deposited in PubChem BioAssay by several laboratories.
# This is a sample that favours compounds with a hit; in the whole collection about 1.9% have one here.
# KLF5 inh = KLF5 expression inhibitors, primary screen, DLD-1 cells, luminescence; DLD-1 KLF5 promoter-luciferase reporter; inhibition, % at 5 µM; actives 0.23% (n = 290,000); AID 1700, 2009;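 active = inhibition above a per-plate limit of that plate's mean compound inhibition plus 3 SD, cut at about 60% in these data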;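 also: 0% = DMSO wells and 100% = LY294002 at 200 µM; higher means less KLF5 promoter-driven luciferase light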
# IEC-6 cytotox = cytotoxicity in IEC-6 intestinal epithelial cells, primary screen, cytotoxicity control for KLF5 inhibitor project, cell-based, luminescence; actives 0.78% (n = 290,000); inhibition, % at 5 µM; IEC-6 cytotoxicity, luminescence viability; AID 1825, 2009;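 also: 0% = plate median of test compound wells and 100% = cytotoxic reference compound wells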
# APP transl inh = inhibitors of APP translation via 5'UTR reporter, primary screen, APP 5'UTR luciferase, SH-SY5Y cells. SH-SY5Y APP 5'UTR-luciferase reporter, luminescence. inhibition, % at 2 µM. actives 0.82% (n = 190,000);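 active = inhibition above a set limit, derived from the sample mean plus 3 SD, cut at about 45% in these data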
# BaF3 tox = parental Ba/F3 cell viability inhibition, counter-screen for JAK2V617F inhibitor project, murine pro-B, CellTiter-Glo luminescence | CellTiter-Glo ATP luminescence | inhibition, % at 5.6 µM | actives 1.1% (n = 220,000);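 active = inhibition above a per-campaign cutoff, the mean inhibition of all tested compounds plus 3 SD, cut at about 27% in these data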;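 also: 0% = DMSO wells and 100% = JAK Inhibitor I control wells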
# Ba/F3 V617F tox = reduced viability of JAK2V617F-dependent Ba/F3 cells, primary screen, JAK2V617F inhibitor project, cell-based, Ba/F3 EpoR-JAK2V617F, luminescence; AID 1446, 2008; ATP luminescence; actives 1.1% (n = 220,000); inhibition, % at 5.6 µM;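 active = inhibition above the campaign mean plus 3 SD over all tested compounds, cut at about 24% in these data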;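 also: cytokine-independent growth of Ba/F3 cells driven by EpoR plus mutant JAK2; 0% = DMSO-treated cells and 100% = JAK inhibitor I control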
# IEC-6 cytotox cf = cytotoxic compounds in IEC-6 epithelial cells, confirmation, cytotoxicity control, cell-based, luminescence; shares compounds with IEC-6 cytotox; IEC-6 rat intestinal epithelial viability; inhibition, % at 5 µM; actives 63% (n = 1,900);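 also: 0% = vehicle and 100% = reference cytotoxic drug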
# * marks the source's active call; other numbers are inactive results; . = no result given. Rule as the data show it, unless noted: active = inhibition above about 22%; inactive = the rest.
SMILES,KLF5 inh,IEC-6 cytotox,APP transl inh,BaF3 tox,Ba/F3 V617F tox,IEC-6 cytotox cf
Cc1cc(C)cc(NC(=O)CCn2c(=O)c3cccn3c3ccccc32)c1,30.5,40.5*,.,.,.,37.0*
COc1ccccc1CNS(=O)(=O)c1ccc(-c2cc(C)no2)cc1,53.1,78.9*,.,.,.,53.3*
CCC1=Nc2cc(C(=O)NCc3cccnc3)ccc2Sc2ccc(C)cc21,29.3,66.7*,.,44.0*,72.3*,55.7*
O=C(Cn1c(-c2ccccn2)nc2ccccc21)N/N=C/c1ccccn1,-9.0,-7.1,4.9,2.8,-0.7,.
NC(=O)c1oc2ccccc2c1NC(=O)c1ccc([N+](=O)[O-])o1,18.5,100.3*,.,.,.,57.1*
CC(=O)N1CCN(c2ccc(NC(=O)c3ccc(Br)o3)cc2Cl)CC1,-61.6,-4.3,-11.5,1.9,-1.8,.
Cc1ccc(C)c(NS(=O)(=O)c2ccc(-c3cnc(C4CC4)o3)cc2)c1,60.5,92.7*,.,.,.,62.2*
COc1cc2ncnc(NCc3cc(F)ccc3F)c2cc1OC,3.8,37.1*,.,.,.,21.3
O=C(c1cc(NC(=O)C23CC4CC(CC(C4)C2)C3)cc(NC(=O)C23CC4CC(CC(C4)C2)C3)c1)N1CCCCC1,4.9,36.6*,-4.6,3.0,0.0,30.4*
Cc1ccc(N(C(=O)CNC(=O)c2ccco2)C(C(=O)NC2CCCCC2)c2cccnc2)cc1C (centres undefined),-26.7,0.6,.,.,.,.
Cc1cc(NC(=O)c2ccc([N+](=O)[O-])o2)ccc1NC(=O)c1ccco1,9.8,86.7*,79.0*,78.3*,83.0*,25.3*
COc1ccc2c(c1OC)C(=O)OC2Nc1nc(-c2ccc([N+](=O)[O-])cc2)cs1 (centres undefined),-30.7,-4.4,.,-2.6,-1.4,.
CC(=O)c1ccc(NC(=O)c2ccc([N+](=O)[O-])o2)cc1,-19.4,32.2*,.,.,.,10.9
CCC1S/C(=C(\C#N)C(=O)NCc2ccco2)N(c2ccc(Br)cc2)C1=O (centres undefined),-18.4,1.5,.,5.2,-0.9,.
CN1CCc2c(n(CC(O)CNCc3ccccc3)c3ccccc23)C1=O (centres undefined),13.7,9.0,-12.0,-6.3,1.5,.
O=C(CSc1ccc2ccccc2c1)Nc1nc2ccccc2[nH]1,-20.3,2.5,-10.1,7.1,2.4,.
O=C(NC1CCCCC1)c1ccc([N+](=O)[O-])o1,-10.0,68.5*,.,.,.,7.2
CN[C@H]1CCc2cc(OC)c(OC)c(OC)c2-c2ccc(N(C)CC(OC)OC)c(=O)cc21,4.1,9.5,.,.,.,.
Oc1ccc(C=Nc2ccc3ncccc3c2)c(O)c1,-7.5,-1.0,-53.7,1.1,-1.1,.
C=CCOc1ccccc1/C=N/NC(=O)Cc1ccc(C)cc1,-7.5,-3.8,.,.,.,.
Cc1ccc(C)c(N(C(=O)Cn2nnc3ccccc32)C(C(=O)NCc2ccco2)c2ccncc2)c1 (centres undefined),-19.4,6.7,5.7,3.9,1.7,.
Cc1ccc2c(c1)NC(=O)c1cc([N+](=O)[O-])ccc1O2,-3.9,5.2,16.3,4.0,1.7,.
CCCC(=O)Nc1ccc2c(c1)nc(CN1CCN(C(=O)OCC)CC1)n2CC,48.8,31.1*,.,.,.,17.7
O=C(O)c1ccc(N/N=C/c2cccc(C(F)(F)F)c2)cc1,-137.6,31.6*,.,.,.,36.5*
CCNc1oc(/C=C/c2ccc(OCC)cc2)nc1C#N,-16.8,52.2*,.,.,.,35.6*
SMILES,KLF5 inh,IEC-6 cytotox,APP transl inh,BaF3 tox,Ba/F3 V617F tox,IEC-6 cytotox cf
CC(=O)Nc1ccc(NC2=CC(=O)c3ccccc3C2=O)cc1,-129.5,97.0*,.,.,.,-1.1
COc1ccc(NC(=O)CN2CCN(CC(=O)Nc3ccc(F)cc3)CC2)cc1Cl,-16.6,-0.2,.,.,.,.
CNc1c([N+](=O)[O-])cnn1-c1ccc(Cl)cc1Cl,-41.9,-2.4,3.2,3.0,-2.7,.
CCCCCCn1ccc(=N)cc1,5.8,28.4*,1.8,69.2*,92.0*,26.4*
O=C(O)CCc1ccccc1OC(=O)c1ccccc1,-15.2,-8.0,.,-4.4,0.4,.
Cc1ccc(C2C3=C(CC(C)(C)CC3=O)NC3=C2C(=O)CC(C)(C)C3)o1,-25.8,-2.3,1.2,-3.2,-3.9,.
CC(NC(=O)c1ccc([N+](=O)[O-])o1)C12CC3CC(CC(C3)C1)C2 (centres undefined),-6.9,60.0*,.,.,.,5.3
Cn1cnc([N+](=O)[O-])c1Sc1ncnc2nc[nH]c12,-4.8,34.9*,.,28.9*,55.7*,46.6*
CCOc1ccc(N2C(=O)C3C4C=CC(CC4)C3C2=O)c([N+](=O)[O-])c1 (centres undefined),-14.4,-1.6,-19.7,8.0,0.8,.
O=C(NN(c1ccccc1)c1ccccc1)c1ccc([N+](=O)[O-])o1,-7.2,26.9*,-18.1,5.5,3.6,14.7
COC(=O)c1ccc(OC(=O)C2CC(=O)N(c3ccc(C)cc3C)C2)cc1 (centres undefined),-42.0,7.7,-13.0,1.0,0.5,.
COc1ccc(/C=C/C(=O)Nc2ccc(OC)nc2)cc1,-7.5,-6.0,-4.0,1.4,1.5,.
CSc1ncc2ncn(C3OC(CO)C(O)C3O)c2n1 (centres undefined),7.2,-1.8,.,1.5,-2.4,.
CCOC(=O)C1=C(C)NC(=O)NC1C1CC=CCC1 (centres undefined),-8.6,-0.5,-3.5,5.1,-1.4,.
Nc1ncnc(N)c1N=Nc1ccccc1,-65.0,35.6*,.,.,.,18.7
CSc1nnc(C)c(/C=C/NOCc2ccc(Cl)cc2)n1,-9.8,-2.9,1.5,10.2,1.3,.
CC(=O)N1CCN(c2ccc(NC(=O)c3ccc(Cl)cc3)cc2)CC1,-17.5,-6.3,.,.,.,.
COc1ccc(-c2n[nH]c3c2CN(C(=O)c2ccccc2)CC3)cc1,-3.0,7.1,.,.,.,.
Cc1cc(C(=O)OCC(=O)NCc2ccco2)c(C)n1-c1ccc(F)cc1,-4.3,45.3*,75.2*,4.0,-0.6,57.2*
CCN1CCN(c2ccc(NC(=O)c3ccccc3F)cc2Cl)CC1,-109.0,8.7,-75.1,3.6,0.6,.
OCC[n+]1ccc(/C=C/c2c[nH]c3ccccc23)cc1,6.3,56.3*,16.4,84.4*,90.2*,5.0
Nc1nn(-c2ccccc2)c(N)c1N=Nc1ccccc1,-115.3,34.2*,-3.1,64.3*,64.3*,40.2*
COc1ccc(NC(=O)c2ccc([N+](=O)[O-])o2)cc1,-19.5,43.5*,.,.,.,1.3
COc1cccc(NC(=S)Nc2cccc3ccccc23)c1,-109.4,35.9*,.,.,.,7.3
CCCn1c(SCC(=O)Nc2cccc(C)n2)nnc1-c1ccco1,-28.9,-2.6,11.8,5.4,3.6,.
O=C(N/N=C/c1c[nH]c2ccccc12)c1cc(-c2ccc(-c3ccccc3)cc2)n[nH]1,-67.1,-5.7,-70.5,3.2,-1.5,.
CCN1CCN(c2ncc3c(n2)CC(c2cc(OC)c(OC)c(OC)c2)CC3=O)CC1 (centres undefined),52.5,65.1*,5.3,81.7*,80.7*,57.4*
CC(=O)Nc1ccc(S(=O)(=O)N(CCO)Cc2ccccc2)cc1,-23.9,-5.5,8.3,4.8,-0.5,.
COc1ccc(OC)c(NC(=O)CCN2CCN(CCO)CC2)c1,-56.8,-6.9,.,.,.,.
